# Results from the supplement of paper PMC8728848.
# This is one part of a sample in which the strongest signals are shown more often than they occur.
# Tests used:
# Assay in all cases: glycan array binding signal (z-score within array); higher = stronger binding
# Conditions in all cases: glycan notation: IUPAC condensed, linker removed
# Fuc(a1-2)Gal(b1-3)GlcNAc = target: Fuc(a1-2)Gal(b1-3)GlcNAc
# Outline: (§1)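 Arrays were curated from the Consortium for Functional Glycomics database, 3228 in total, and kept only where the protein sequence was available. Binding is expressed as a within-array Z-score. This score was averaged across arrays of the same protein sequence at different concentrations or buffers and across linkers, and negative values can be read as non-binding.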
# [1] = target: Fuc(a1-2)Gal(b1-3)[Fuc(a1-4)]GlcNAc
# Outline: as §1
# Fuc(a1-2)Gal(b1-4)GlcNAc = target: Fuc(a1-2)Gal(b1-4)GlcNAc
# Outline: as §1
# [2] = target: Fuc(a1-2)[Gal(a1-4)]Gal(b1-4)GlcNAc
# Outline: as §1
# [3] = target: Fuc(a1-2)[GalNAc(a1-4)]Gal(b1-4)GlcNAc
# Outline: as §1
# Gal(a1-3)Gal(b1-4)GlcNAc = target: Gal(a1-3)Gal(b1-4)GlcNAc
# Outline: as §1
# Gal(a1-4)GlcNAc = target: Gal(a1-4)GlcNAc
# Outline: as §1
# Gal4S(b1-4)GlcNAc = target: Gal4S(b1-4)GlcNAc
# Outline: as §1
# GalNAc(a1-3)Gal = target: GalNAc(a1-3)Gal
# Outline: as §1
# Glc(a1-4)Glc = target: Glc(a1-4)Glc
# Outline: as §1
# [4] = target: GlcNAc(a1-6)Gal(b1-4)GlcNAc
# Outline: as §1
# Kdn(a2-3)Gal(b1-4)GlcNAc = target: Kdn(a2-3)Gal(b1-4)GlcNAc
# Outline: as §1
# Man(a1-2)Man(a1-3)Man = target: Man(a1-2)Man(a1-3)Man
# Outline: as §1
# Man(a1-3)[Man(a1-6)]Man = target: Man(a1-3)[Man(a1-6)]Man
# Outline: as §1
# [5] = target: Man(a1-3)[Man(a1-6)]Man(b1-4)GlcNAc(b1-4)GlcNAc
# Outline: as §1
# [6] = target: Neu5Ac(a2-3)Gal(b1-4)GlcNAc(b1-3)Gal(b1-4)GlcNAc
# Outline: as §1
# [7] = target: Neu5Ac(a2-8)Neu5Ac(a2-3)[GalNAc(b1-4)]Gal(b1-4)Glc
# Outline: as §1
# [8] = target: Neu5Ac(a2-8)Neu5Ac(a2-8)Neu5Ac
# Outline: as §1
# [9] = target: Neu5Ac9Ac(a2-6)Gal(b1-4)GlcNAc
# Outline: as §1
binder,measurement,setting,value
CV-IIL (Chromobacterium violaceum) (protein) AQQGVFTLPARINFGVTVLVNSAATQHVEIFVDNEPRAAFSGVGTGDNNLGTKVINSGSGNVRVQITANGRQSDLVSSQLVLANKLNLAVVGSEDGTDMDYNDSIVILNWPLG,glycan array binding signal (z-score),Fuc(a1-2)Gal(b1-3)GlcNAc,2.67
same,glycan array binding signal (z-score),[1],2.2
same,glycan array binding signal (z-score),Fuc(a1-2)Gal(b1-4)GlcNAc,2.98
same,glycan array binding signal (z-score),[2],1.68
same,glycan array binding signal (z-score),[3],1.2
same,glycan array binding signal (z-score),Gal(a1-3)Gal(b1-4)GlcNAc,-0.501
same,glycan array binding signal (z-score),Gal(a1-4)GlcNAc,-0.501
same,glycan array binding signal (z-score),Gal4S(b1-4)GlcNAc,-0.501
same,glycan array binding signal (z-score),GalNAc(a1-3)Gal,-0.502
same,glycan array binding signal (z-score),Glc(a1-4)Glc,-0.49
same,glycan array binding signal (z-score),[4],-0.501
same,glycan array binding signal (z-score),Kdn(a2-3)Gal(b1-4)GlcNAc,-0.502
same,glycan array binding signal (z-score),Man(a1-2)Man(a1-3)Man,1.55
same,glycan array binding signal (z-score),Man(a1-3)[Man(a1-6)]Man,2.82
same,glycan array binding signal (z-score),[5],2.82
same,glycan array binding signal (z-score),[6],-0.498
same,glycan array binding signal (z-score),[7],-0.501
same,glycan array binding signal (z-score),[8],-0.501
same,glycan array binding signal (z-score),[9],-0.502
